The record followed here is PubChem BioAssay (NCATS).

“And” between values parts separate entries of the source, which are not always exact repeats. Equal values may be shown once. Inconclusive results are not listed. Values without a mark were called inactive. The source made the active and inactive calls. The call rests on the fitted dose curve; in most records, active means well fitted curve in the direction sought with a large enough effect; inconclusive means small, poorly fitted or top-dose-only effect, or another doubt; inactive means no such curve, though single readings can be large; an effect the other way counts as inactive or inconclusive.

Sequence of Cellular tumor antigen p53 (Homo sapiens) (P04637 whole entry, looked up): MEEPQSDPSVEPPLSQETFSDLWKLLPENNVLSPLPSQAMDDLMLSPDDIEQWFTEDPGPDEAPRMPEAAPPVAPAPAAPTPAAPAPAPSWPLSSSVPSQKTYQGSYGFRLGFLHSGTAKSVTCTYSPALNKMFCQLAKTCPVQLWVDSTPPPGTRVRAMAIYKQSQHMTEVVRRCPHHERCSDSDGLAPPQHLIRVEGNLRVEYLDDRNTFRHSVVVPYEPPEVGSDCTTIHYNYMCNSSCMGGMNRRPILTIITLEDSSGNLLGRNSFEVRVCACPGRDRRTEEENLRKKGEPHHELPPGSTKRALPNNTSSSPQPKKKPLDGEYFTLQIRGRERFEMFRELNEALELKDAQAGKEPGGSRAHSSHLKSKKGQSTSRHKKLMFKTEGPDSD

In one experiment the target is Cellular tumor antigen p53 (Homo sapiens) (UniProt P04637). Nature of the experiment: Primary qHTS for small molecule compounds that upregulate eGFP-tagged delta133p53alpha (in N-terminal) cells. (AID 2060322).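 Further: 0% = DMSO vehicle and 100% = reference activator; nearly all actives have a fitted effect of over 75% in size.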 Particulars: NCI-H358 eGFP-delta133p53alpha fluorescence, 24 h; activation: hits give high values. The gist of the method:
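NCI-H358 cells pre-induced 24 h with 10 ng/ml doxycycline to express N-terminal eGFP-delta133p53alpha, then dosed 24 h at 37C without doxycycline; fixed, Hoechst-stained, GFP intensity by laser scanning cytometry, normalized to DMSO (0%) and 57.5 uM 5-azacytidine (100%).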
For the molecule `CCC(C)n1ncn(-c2ccc(N3CCN(c4ccc(OC[C@H]5CO[C@](Cn6cncn6)(c6ccc(Cl)cc6Cl)O5)cc4)CC3)cc2)c1=O` (some centres undefined), the activation is 10% and -7.18% and -11.6%.

Take `N#C[C@@H]1C[C@@H]2C[C@@H]2N1C(=O)[C@@H](N)C12CC3CC(CC(O)(C3)C1)C2`: the activation is -3%.

`C[C@@H](NCCCc1cccc(C(F)(F)F)c1)c1cccc2ccccc12`: the activation is 1.97%.

For `N[C@@H](Cc1cc(I)c(Oc2cc(I)c(O)c(I)c2)c(I)c1)C(=O)O`, the activation is -1.69% and -8.29% and -5.67%.

`O=C(c1ccc(Nc2nccc(-c3cc4ccccc4s3)n2)cc1)N1CCC(N2CCCC2)CC1`: the activation is -33.3%.

As to `Cc1ccccc1C(=O)Nc1ccc(C(=O)N2CCCC(O)c3cc(Cl)ccc32)c(C)c1` (centres undefined), the activation is 0.83%.

Turning to `CCS(=O)(=O)N1CCC([C@@H](C)n2c(C)c(C(=O)NCc3c(OC)cc(C)[nH]c3=O)c3ccccc32)CC1`, the activation is 7.16%.

With `CC(C)(C)C(=O)Oc1ccc2c(c1)nc(NC(=O)c1cccc([N+](=O)[O-])c1)n2CCCO`, the activation is 12%.

Turning to `CN[C@@H](C)[C@H]1[C@H](O)C[C@@]2(C)[C@@H]3CC[C@H]4C(C)(C)[C@@H](NC)CC[C@@]45C[C@@]35CC[C@]12C`, the activation is -17.2% and -1.67%.

The next experiment concerns the target Aldehyde dehydrogenase, mitochondrial (Homo sapiens) (UniProt P05091). The experiment is described as follows: qHTS for Inhibitors of the Aldehyde Dehydrogenase Family (ALDH2) Primary screen (AID 2061308).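 Further: plate controls were vehicle for no effect and reference inhibitor for full effect; nearly all actives have a fitted effect of over 55% in size.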 As to conditions: ALDH2 enzyme inhibition qHTS, 1536-well; series mostly up to 56 µM; activity change, negative = inhibition: at the top concentration.
`CNC(=O)c1c(-c2ccc(F)cc2)oc2cc(N(CCO)S(C)(=O)=O)c(C3CC3)cc12`: the “activity change, negative = inhibition” value is 1.67%.

As to `CN1C(=O)N[C@@H](Cc2c[nH]c3c(Cl)cccc23)C1=O`, the “activity change, negative = inhibition” value is 3.52%.

Regarding `CC[C@@H]1C(=O)N(C)c2cnc(Nc3ccc(C(=O)NC4CCC(N5CCN(CC6CC6)CC5)CC4)cc3OC)nc2N1C(C)C` (some centres undefined), the Potency result was “inactive”.

On to `C[C@@H]1CN(Cc2ccc(F)cc2)[C@@H](C)CN1C(=O)c1cc2c(C(=O)C(=O)N(C)C)cn(C)c2cc1Cl`, for which the “activity change, negative = inhibition” value was 4.11%.

As to `CN1CCN(c2ccc(OC(F)(F)F)c(Nc3ncc4c(n3)-c3c(c(C(N)=O)nn3CCO)CC4)c2)CC1`, the “activity change, negative = inhibition” value was 4.42%.

`Cc1ccc2c(c1)C(=O)[C@]1(O)CCN(c3ccccc3)C1=N2`: the “activity change, negative = inhibition” value is 4.05%.

`NCCOc1cc(C(=O)Nc2cc(OCCN)c3ccccc3n2)nc(C(=O)Nc2cc(OCCN)c3ccccc3n2)c1`: the “activity change, negative = inhibition” value is 13.9%.

On to `C=CC(=O)Nc1cccc(Sc2nc(Nc3ccc(N4CCN(C)CC4)cc3)ncc2Cl)c1`, for which the “activity change, negative = inhibition” value is -2.28%.

For `CC(C)c1nn(-c2c(Cl)cccc2Cl)c2nc(Cc3ccc(OCCO)cc3)[nH]c(=O)c12`, the “activity change, negative = inhibition” value was -1.93%.

In the case of `COc1ccc(-c2c(-c3ccc(O)cc3O)n[nH]c2C)cc1`, the “activity change, negative = inhibition” value is 11.9%.

As to `CC(C)[C@H](CO)Nc1nc(Nc2ccc(C(=O)O)c(Cl)c2)c2ncn(C(C)C)c2n1`, the “activity change, negative = inhibition” value was -9.94% [at 28 µM].

Turning to `FC(F)(F)c1ccc(/C=C/c2nc(COc3ccc(CCCCn4ccnn4)cc3)co2)cc1`, the “activity change, negative = inhibition” value was 4.92%.

Turning to `CC(C)n1nc(-c2ccc3oc(N)nc3c2)c2c(N)ncnc21`, the “activity change, negative = inhibition” value was 3.12%.

As for `CC[C@H](NC(=O)[C@H](CS(=O)(=O)CC1CC1)N[C@@H](c1ccc(F)cc1)C(F)(F)F)C(=O)C(=O)NC1CC1`, the “activity change, negative = inhibition” value is -0.587%.

In the case of `O=C(Nc1ccc(Oc2ccnc3[nH]ccc23)c(F)c1)c1cccn(-c2ccc(F)cc2)c1=O`, the “activity change, negative = inhibition” value is -3.28%.

Regarding `CNC(=O)c1nn(C)c2c1C(C)(C)Cc1cnc(Nc3ccc(N4CCN(C)CC4)cc3)nc1-2`, the “activity change, negative = inhibition” value was -4.14%.

`NS(=O)(=O)c1cc(Cl)c(Cl)c(S(N)(=O)=O)c1`: the “activity change, negative = inhibition” value was 8.18%.

Consider `COc1cccc2c1c(O)c(C(=O)N(C)c1ccc(C(F)(F)F)cc1)c(=O)n2C`, for which the “activity change, negative = inhibition” value was 15.8%.

Consider `O=C(Nc1ccc(F)c(C(F)(F)F)c1)Nc1nnc(-c2ccncc2)s1`, for which the Potency result is “inactive”.

On to `Cc1c(F)cc(C(=O)NC2CC2)cc1-c1c(F)cn2c(C(C)(C)C)nnc2c1F`, for which the “activity change, negative = inhibition” value was 11.8%.

As for `CN(C)C/C=C/C(=O)Nc1ccc(C(=O)Nc2cccc(Nc3ncc(Cl)c(-c4c[nH]c5ccccc45)n3)c2)cc1`, the “activity change, negative = inhibition” value was 11%.

As to `CCCCc1ccc(NS(=O)(=O)c2ccc(C)c(C(=O)N3CCN(c4cccc(C)c4C)CC3)c2)cc1`, the “activity change, negative = inhibition” value was -13.6% [at 114 µM].

`CCOC(=O)c1ccnc(CNCC(=O)N(CC)CCN(C)C)c1`: the “activity change, negative = inhibition” value is -11.3%.

For `COc1ccc(-c2c(C)nn3c(NCCN4CCOCC4)cc(C)nc23)cc1OC`, the “activity change, negative = inhibition” value is 0.772%.

As for `CCS(=O)(=O)N1CCN(c2ccc(Nc3ncc(C(N)=O)c(NC4CC4)n3)cc2)CC1`, the “activity change, negative = inhibition” value is 9.45%.

In the case of `O=C([C@@H](Cc1cccc(C(F)(F)F)c1)NS(=O)(=O)c1cc(F)c2c(c1)CCNC2)N1CCCC1`, the “activity change, negative = inhibition” value is 16.7%.

With `O=C(O)[C@H](CC(=O)N1C[C@H]2CCCC[C@H]2C1)Cc1ccccc1`, the “activity change, negative = inhibition” value was 0.577%.

With `c1ccc2c(Oc3nc(Nc4ccc(N5CCOCC5)cc4)c4ncn(C5CCCCC5)c4n3)cccc2c1`, the “activity change, negative = inhibition” value is 3.21%.

Regarding `CCNC(=O)[C@H]1O[C@@H](n2cnc3c(N)nc(NCCc4ccc(CCC(=O)O)cc4)nc32)[C@H](O)[C@@H]1O`, the “activity change, negative = inhibition” value is 3.9%.

With `Cc1ccc(S(=O)(=O)Cc2nc(-c3ccc(C(=O)NCc4cccnc4)cc3)oc2C)cc1`, the “activity change, negative = inhibition” value is -5.27%.

As for `COc1cc(C(=O)N2CCC(N3CCN(C)CC3)CC2)ccc1Nc1ncc2c(n1)N(C)c1ccccc1C(=O)N2C`, the “activity change, negative = inhibition” value is 21.4%.

Regarding `CCC(C)n1ncn(-c2ccc(N3CCN(c4ccc(OC[C@H]5CO[C@](Cn6cncn6)(c6ccc(Cl)cc6Cl)O5)cc4)CC3)cc2)c1=O` (some centres undefined), the “activity change, negative = inhibition” value was 26.4% [at 28 µM].

For `N#C[C@@H]1C[C@@H]2C[C@@H]2N1C(=O)[C@@H](N)C12CC3CC(CC(O)(C3)C1)C2`, the “activity change, negative = inhibition” value is 1.57%.

Regarding `C[C@@H](NCCCc1cccc(C(F)(F)F)c1)c1cccc2ccccc12`, the “activity change, negative = inhibition” value was 5.27%.

Consider `N[C@@H](Cc1cc(I)c(Oc2cc(I)c(O)c(I)c2)c(I)c1)C(=O)O`, for which the “activity change, negative = inhibition” value is -8.98%.

On to `O=C(c1ccc(Nc2nccc(-c3cc4ccccc4s3)n2)cc1)N1CCC(N2CCCC2)CC1`, for which the “activity change, negative = inhibition” value was 11%.

With `Cc1ccccc1C(=O)Nc1ccc(C(=O)N2CCCC(O)c3cc(Cl)ccc32)c(C)c1` (centres undefined), the “activity change, negative = inhibition” value is -12.5%.

In the case of `CCS(=O)(=O)N1CCC([C@@H](C)n2c(C)c(C(=O)NCc3c(OC)cc(C)[nH]c3=O)c3ccccc32)CC1`, the “activity change, negative = inhibition” value is -8.94%.

Take `CC(C)(C)C(=O)Oc1ccc2c(c1)nc(NC(=O)c1cccc([N+](=O)[O-])c1)n2CCCO`: the “activity change, negative = inhibition” value is 8.12%.

On to `CN[C@@H](C)[C@H]1[C@H](O)C[C@@]2(C)[C@@H]3CC[C@H]4C(C)(C)[C@@H](NC)CC[C@@]45C[C@@]35CC[C@]12C`, for which the activity change, negative = inhibition is 0.631% [at 11.2 µM].
